In PubChem BioAssay AID1159580 (chemical genetic matrix, 2015):
Hit rate of the full screen: of about 5,500 compounds, about 2,000 (36%) were called active. Inconclusive results (about 18%) are left out. Cut-off read from the data, not from the text of the source: active = normalized growth mostly below about 0.91 (no sharp cut-off); inconclusive = no clear call, values can overlap the other calls; inactive = mostly above about 0.92. Some of the results follow.

Test: chemical genetic growth profiling, strain panel (AID 1159580);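 note: tested at 20 µM; growth read once vehicle control cultures reached saturation at 30 °C; 1 = growth at the plate median or of vehicle wells; lower values mean less growth of the strain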
Conditions: growth OD

Measured: normalized growth

CCOP(=S)(OCC)Oc1ccc2c(C)c(Cl)c(=O)oc2c1
inactive: S. cerevisiae deletion strains, locus YJR075W, strain HOC1, hits give low values 0.945 | S. cerevisiae deletion strains, locus YKL009W, strain mrt4, hits give low values 0.952 | S. cerevisiae deletion strains, locus YKL068W, hits give low values 0.985 | S. cerevisiae deletion strains, locus YKL085W, strain MDH1 (second series), hits give low values 0.982 | S. cerevisiae deletion strains, locus YKL085W, strain MDH1, hits give low values 0.982 | S. cerevisiae deletion strains, locus YKL160W, strain elf1, hits give low values 1 | S. cerevisiae deletion strains, locus YKL190W, strain CNB1, hits give low values 0.983 | S. cerevisiae deletion strains, locus YKR001C, strain vps1, hits give low values 0.981 | S. cerevisiae deletion strains, locus YKR026C, strain gcn3, hits give low values 0.944 | S. cerevisiae deletion strains, locus YKR091W, strain srl3, hits give low values 0.973 | S. cerevisiae deletion strains, locus YLL001W, strain dnm1, hits give low values 0.988 | S. cerevisiae deletion strains, locus YLL026W, hits give low values 0.946 | S. cerevisiae deletion strains, locus YLL041C, strain sdh2, hits give low values 0.956 | S. cerevisiae deletion strains, locus YLR027C, strain aat2, hits give low values 0.935 | S. cerevisiae deletion strains, locus YLR039C, strain RIC1, hits give low values 0.94 | S. cerevisiae deletion strains, locus YLR058C, strain SHM2, hits give low values 0.971 | S. cerevisiae deletion strains, locus YLR102C, strain apc9, hits give low values 0.985 | S. cerevisiae deletion strains, locus YLR113W, strain HOG1, hits give low values 0.936 | S. cerevisiae deletion strains, locus YLR221C, strain rsa3, hits give low values 0.933 | S. cerevisiae deletion strains, locus YLR258W, strain gsy2, hits give low values 0.969 | S. cerevisiae deletion strains, locus YLR262C, strain YPT6 (second series), hits give low values 0.976 | S. cerevisiae deletion strains, locus YLR262C, strain YPT6, hits give low values 0.929 | S. cerevisiae deletion strains, locus YLR268W, strain sec22, hits give low values 0.965 | S. cerevisiae deletion strains, locus YLR320W, strain mms22, hits give low values 0.914 | S. cerevisiae deletion strains, locus YLR330W, strain CHS5, hits give low values 0.979 | S. cerevisiae deletion strains, locus YLR342W, strain FKS1 (second series), hits give low values 1.01 | S. cerevisiae deletion strains, locus YLR342W, strain FKS1, hits give low values 0.961 | S. cerevisiae deletion strains, locus YLR357W, strain rsc2, hits give low values 0.972 | S. cerevisiae deletion strains, locus YLR370C, strain arc18, hits give low values 0.944 | S. cerevisiae deletion strains, locus YLR371W, strain rom2, hits give low values 0.993 | S. cerevisiae deletion strains, locus YLR384C, strain iki3, hits give low values 0.983 | S. cerevisiae deletion strains, locus YLR418C, strain cdc73, hits give low values 0.956 | S. cerevisiae deletion strains, locus YML016C, strain PPZ1, hits give low values 0.983 | S. cerevisiae deletion strains, locus YML032C, strain rad52, hits give low values 0.979 | S. cerevisiae deletion strains, locus YML120C, strain ndi1, hits give low values 0.962 | S. cerevisiae deletion strains, locus YML124C, strain tub3, hits give low values 0.986 | S. cerevisiae deletion strains, locus YMR058W, strain fet3, hits give low values 0.957 | S. cerevisiae deletion strains, locus YMR078C, strain ctf18, hits give low values 0.979 | S. cerevisiae deletion strains, locus YMR125W, strain sto1, hits give low values 0.97 | S. cerevisiae deletion strains, locus YMR129W, hits give low values 0.97 | S. cerevisiae deletion strains, locus YMR205C, strain PFK2, hits give low values 0.955 | S. cerevisiae deletion strains, locus YMR223W, strain ubp8, hits give low values 0.987 | S. cerevisiae deletion strains, locus YMR231W, strain pep5, hits give low values 0.948 | S. cerevisiae deletion strains, locus YMR263W, strain SAP30, hits give low values 0.972 | S. cerevisiae deletion strains, locus YMR307W, strain GAS1, hits give low values 0.894 | S. cerevisiae deletion strains, locus YNL067W, strain RPL9B, hits give low values 0.981 | S. cerevisiae deletion strains, locus YNL071W, strain lat1, hits give low values 0.944 | S. cerevisiae deletion strains, locus YNL128W, strain TEP1, hits give low values 0.952 | S. cerevisiae deletion strains, locus YNL153C, strain GIM3, hits give low values 0.972 | S. cerevisiae deletion strains, locus YNL183C, strain NPR1, hits give low values 0.974 | S. cerevisiae deletion strains, locus YNL209W, strain ssb2, hits give low values 0.957 | S. cerevisiae deletion strains, locus YNL233W, strain BNI4, hits give low values 0.959 | S. cerevisiae deletion strains, locus YNL248C, strain rpa49, hits give low values 0.96 | S. cerevisiae deletion strains, locus YNL250W, strain rad50, hits give low values 0.98 | S. cerevisiae deletion strains, locus YNL271C, strain bni1, hits give low values 0.99 | S. cerevisiae deletion strains, locus YNL298W, strain CLA4, hits give low values 0.979 | S. cerevisiae deletion strains, locus YNL307C, strain MCK1, hits give low values 0.981 | S. cerevisiae deletion strains, locus YNL322C, strain KRE1 (second series), hits give low values 0.932 | S. cerevisiae deletion strains, locus YNL322C, strain KRE1, hits give low values 0.981 | S. cerevisiae deletion strains, locus YNR049C, strain mso1, hits give low values 0.954 | S. cerevisiae deletion strains, locus YNR052C, strain pop2, hits give low values 0.994 | S. cerevisiae deletion strains, locus YOL006C, strain TOP1, hits give low values 0.884 | S. cerevisiae deletion strains, locus YOL012C, strain htz1 1.3 | S. cerevisiae deletion strains, locus YOL147C, strain pex11, hits give low values 0.993 | S. cerevisiae deletion strains, locus YOR001W, strain rrp6, hits give low values 0.95 | S. cerevisiae deletion strains, locus YOR061W, strain CKA2, hits give low values 0.961 | S. cerevisiae deletion strains, locus YOR069W, strain VPS5, hits give low values 0.979 | S. cerevisiae deletion strains, locus YOR070C, strain gyp1, hits give low values 0.994 | S. cerevisiae deletion strains, locus YOR080W, strain dia2, hits give low values 0.959 | S. cerevisiae deletion strains, locus YOR083W, strain WHI5, hits give low values 0.991 | S. cerevisiae deletion strains, locus YOR106W, strain vam3, hits give low values 0.939 | S. cerevisiae deletion strains, locus YOR136W, strain idh2, hits give low values 0.977 | S. cerevisiae deletion strains, locus YOR144C, strain elg1, hits give low values 0.985 | S. cerevisiae deletion strains, locus YOR184W, strain ser1, hits give low values 0.976 | S. cerevisiae deletion strains, locus YOR231W, strain MKK1, hits give low values 1.03 | S. cerevisiae deletion strains, locus YOR265W, strain rbl2, hits give low values 0.94 | S. cerevisiae deletion strains, locus YOR270C, strain vph1, hits give low values 0.904 | S. cerevisiae deletion strains, locus YOR290C, strain snf2, hits give low values 0.928 | S. cerevisiae deletion strains, locus YOR316C, strain cot1, hits give low values 0.971 | S. cerevisiae deletion strains, locus YPL051W, strain arl3, hits give low values 0.963 | S. cerevisiae deletion strains, locus YPL055C, strain LGE1, hits give low values 0.948 | S. cerevisiae deletion strains, locus YPL078C, strain atp4, hits give low values 0.982 | S. cerevisiae deletion strains, locus YPL106C, strain sse1, hits give low values 0.957 | S. cerevisiae deletion strains, locus YPL240C, strain hsp82, hits give low values 0.95 | S. cerevisiae deletion strains, locus YPL241C, strain CIN2, hits give low values 0.982 | S. cerevisiae deletion strains, locus YPL256C, strain CLN2, hits give low values 1.03 | S. cerevisiae deletion strains, locus YPR119W, strain clb2, hits give low values 0.983 | S. cerevisiae deletion strains, locus YPR141C, strain kar3, hits give low values 0.951 | S. cerevisiae deletion strains, locus YPR163C, strain tif3, hits give low values 0.987 | S. cerevisiae deletion strains, locus YPR167C, strain met16, hits give low values 0.99 | S. cerevisiae deletion strains, strain wtn01, hits give low values 0.989 | S. cerevisiae strains, strain wild type, hits give low values 0.981
